From PubChem BioAssay AID1850 (Southern Research Specialized Biocontainment Screening …, 2009)
Among all 310,000 compounds or so, about 1,000 (0.32%) were called active. No rule for the calls is given here. A selection follows. Potency and affinity values are given separately.

Test: PhoP regulon inhibitors, Salmonella typhi PhoP promoter GFP reporter, confirmatory (AID 1850);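 also: 0% = induced wells with vehicle and 100% = uninduced wells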
Details: fluorescence, 4 h, at 50 µM, active compounds read high
For `COc1cc2oc(=O)cc(C)c2c(OC)c1OC`, the inhibition was -3.26% (inactive).
In the case of `Cc1ccc(NC(=O)C2CCCN(S(=O)(=O)c3cccs3)C2)cc1` (stereo not drawn), the inhibition is reported as 3.27% (inactive).
With `CCOc1ccc(N2C(N)=NC(N)=NC2(C)C)cc1` the inhibition was -0.23% (inactive).
With `COc1ccc(N2C(N)=NC(N)=NC2(C)C)cc1` the inhibition was 2.39% (inactive).
In the case of `COC(=O)c1ccc(CNC(=O)COC(=O)Cc2ccsc2)cc1`, the inhibition is reported as 8.65% (inactive).
For `O=C(Nc1ccc(F)cc1)c1sc(Cl)nc1-c1ccccc1`, the inhibition was -0.89% (inactive).
For `O=C(/C=C/c1ccccc1O)c1ccco1`, the inhibition was 8.77% (inactive).
In the case of `O=C(/C=C/c1ccc(Br)cc1)c1ccco1`, the inhibition is reported as 2.45% (inactive).
For `Cc1ccc(-c2cc(-c3ccc(C)cc3)[n+](C)o2)cc1`, the inhibition was -2.37% (inactive).
With `COc1ccc(/C=C/C(=O)Oc2ccc(C)cc2)cc1` the inhibition was -5.85% (inactive).
With `CCOc1cccc(CN(C)CC2CCCN(CCc3ccc(Cl)cc3)C2)c1O` (stereo not drawn) the inhibition was -8.67% (inactive).
In the case of `CN(Cc1ccccc1OCCO)CC1CCCN(CCc2ccc(Cl)cc2)C1` (stereo not drawn), the inhibition is reported as 0.25% (inactive).
For `O=C(Nc1c(C(=O)N2CCOCC2)cnn1-c1ccccc1)c1cccc(F)c1`, the inhibition was -2.99% (inactive).
For `Cc1ccc2nc(N(CCN3CCOCC3)C(=O)CCS(=O)(=O)c3ccccc3)sc2c1`, the inhibition was 0.17% (inactive).
For `O=c1[nH]c(-c2ccccn2)nc2ccccc12`, the inhibition was -0.6% (inactive).
With `COc1cnc(-c2ccccn2)[nH]c1=O` the inhibition was -0.99% (inactive).
With `O=C(NC1CCCC1)C(c1ccccn1)N(C(=O)c1csnn1)c1ccccc1Br` (stereo not drawn) the inhibition was 5.15% (inactive).
For `CCN(CC)CCNC(=O)CNC(=O)c1nn(-c2ccc(OC)c(OC)c2)c(=O)c2ccccc12`, the inhibition was -2.16% (inactive).
In the case of `CC(=O)c1cc(C)ccc1OC(=O)c1ccncc1`, the inhibition is reported as -3.27% (inactive).
For `CN1CCC2(CC1)N=C(c1ccc(F)cc1)C(=S)N2C(=O)c1ccccc1`, the inhibition was -2.67% (inactive).
In the case of `CN1CCC2(CC1)N=C(c1ccc(F)cc1)C(=S)N2C(=O)c1ccc(C(C)(C)C)cc1`, the inhibition is reported as 17.9% (inactive).
In the case of `O=C(O)c1ccc(S(=O)(=O)Nc2ccc3c(c2)OCCO3)cc1`, the inhibition is reported as -5.88% (inactive).
With `CCCC(=O)Nc1ccc(C(=O)NNC(=O)COc2ccc(Br)c(C)c2)cc1` the inhibition was -2.62% (inactive).
With `O=c1[nH]cc(-c2ccccc2)c(=O)[nH]1` the inhibition was 2.03% (inactive).
For `O=c1[nH]cc(O)c(=O)[nH]1`, the inhibition was 6.55% (inactive).
With `COC(=O)CN1C2=NCCCN2c2ccccc21` the inhibition was 6.91% (inactive).
For `Cc1sc2cc3c(c(C(=O)c4ccccc4)[n+]2c1C)-c1cccc2cccc-3c12`, the inhibition was -9.84% (inactive).
In the case of `Cc1sc2ccccc2[n+]1CC(=O)c1ccccc1`, the inhibition is reported as -4.52% (inactive).
